Test results reported in PubChem BioAssay AID2284108 (EPA ToxCast).
Calls of active or inactive are those of the source. Rule for the calls: active = hit-call score of the fitted dose curve at least 0.9, where 1 is the maximum; inactive = score below 0.9.

Each molecule was assayed against human Src Tyrosine Kinase, SRC (gene 6714) (UniProt P12931) (assay: ERF_FR_ENZ_hSRC: Eurofins (ERF) Enzymatic Radiometric [Km ATP] KinaseProfiler LeadHunter Assay for human Src Tyrosine Kinase).
Method: ERF_FR_ENZ_hSRC is a biochemical, single-readout assay that uses extracted gene-proteins in a cell-free assay. Measurements were taken 0.16 hour after chemical dosing in a 96-well plate. See Src Human TK Kinase Enzymatic LANCE Assay [Km ATP], Cerep.ERF_FR_ENZ_hSRC is an assay component calculated from the ERF_FR_ENZ_hSRC assay. It is designed to measure enzyme activity using a type of enzyme reporter as detected by fluorescence intensity with LANCE technology.Data from the assay component ERF_FR_ENZ_hSRC was analyzed at the assay endpoint, ERF_FR_ENZ_hSRC, in the positive analysis fitting direction relative to DMSO as the negative control and baseline of activity. Using a type of enzyme reporter, loss-of-signal activity can be used to understand changes in enzymatic activity as they relate to gene SRC. To generalize the intended target to other relatable targets, this assay endpoint is annotated to the kinase intended target family, where the subfamily is non-receptor tyrosine kinase.
c-Src (h) is incubated with 8 mM MOPS pH 7.0, 0.2 mM EDTA, 250 uM […] (Cdc2 peptide), 10 mM MgAcetate and [gamma-33P]-ATP (specific activity and concentration as required). The reaction is initiated by the addition of the Mg/ATP mix. After incubation for 40 minutes at room temperature, the reaction is stopped by the addition of phosphoric acid to a concentration of 0.5%. […]

Sequence of human Src Tyrosine Kinase, SRC (gene 6714) (P12931 whole entry, looked up): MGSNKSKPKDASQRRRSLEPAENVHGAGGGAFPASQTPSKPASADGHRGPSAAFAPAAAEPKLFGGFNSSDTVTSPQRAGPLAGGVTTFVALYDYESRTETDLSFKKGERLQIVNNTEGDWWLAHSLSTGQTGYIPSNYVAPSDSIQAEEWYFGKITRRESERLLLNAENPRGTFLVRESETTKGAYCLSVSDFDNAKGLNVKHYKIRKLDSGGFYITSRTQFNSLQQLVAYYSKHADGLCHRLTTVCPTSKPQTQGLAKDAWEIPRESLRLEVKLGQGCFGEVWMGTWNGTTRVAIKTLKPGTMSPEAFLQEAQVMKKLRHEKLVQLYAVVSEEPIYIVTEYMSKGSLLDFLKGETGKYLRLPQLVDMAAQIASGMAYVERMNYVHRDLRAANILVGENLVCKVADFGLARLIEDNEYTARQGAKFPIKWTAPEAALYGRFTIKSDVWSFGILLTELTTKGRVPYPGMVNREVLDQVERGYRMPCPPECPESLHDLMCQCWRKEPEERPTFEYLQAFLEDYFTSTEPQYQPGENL

Structure (SMILES)	outcome
O=C(/C=C/c1ccc(O)cc1)CC(=O)/C=C/c1ccc(O)cc1	inactive
